The panel holds about 83,000 compounds, 20% with a hit somewhere; the sample as a whole holds those more often.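 48-hour exposure, single concentration, 96-well plates; percent growth endpoint where 0 means no net growth. Active: below 10.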 Unmarked numbers belong to inactive results. Calls of active or inactive are those of the source.

Common to all, as to experiment: NCI-60 one-dose screen, 48 h (100 = growth as untreated, 0 = no growth, -100 = all killed)
Conditions in all cases: 10 µM unless noted

Assay [1] concerns T-47D breast.
Assay [2] concerns BT-549 breast.
In assay [3] the test system is MDA-MB-435 melanoma.
For assay [4], the system named is SW-620 colon.
The subject of assay [5] is MCF7 breast.
For assay [6], the system named is HCT-116 colon.
The test system of assay [7] is HCC-2998 colon.
In assay [8] the test system is KM12 colon.

As to `CCN(CC)CCSC(=O)C(O)(c1ccccc1)C1CCCC1` (centres undefined), the growth is 109% in assay [1]; 109% in assay [2]; 115% in assay [3]; 102% in assay [4]; 114% in assay [5]; 109% in assay [6]. Further, the growth in assay [7] was 90.3%; in assay [8], 79.4%.
Regarding `COc1ccc(C(=O)/C=C/c2ccccn2)c(O)c1`, the growth in assay [1] was 61.6%; in assay [2], 76.5%; in assay [3], 77.3%; in assay [4], 43.4%; in assay [5], 15.9%; in assay [6], 76.5%. Also, the growth was 93.6% in assay [7] and 51.1% in assay [8].
Regarding `CCCN1CC(c2ccc(OC)c(OC)c2)=C(c2cn(C(=O)OCC)c3ccccc23)C1=O`, the growth in assay [1] is 36.5%; in assay [2], 58.6%; in assay [3], -10.5% (active); in assay [4], 31.5%; in assay [5], 20.4%; in assay [6], 21%. The growth in assay [7] is 78.3%; in assay [8], 32.3%.
Turning to `[2H]C1([2H])CCN(C(=O)C2CC2)c2cc(NS(=O)(=O)c3ccc(-c4cccc(C(N)=O)c4)cc3)ccc21`, the growth in assay [1] is 19.5%; in assay [2], 79%; in assay [3] it was -11.2% (active); in assay [4] it was 31%; in assay [5], 21.4%; in assay [6] it was 81.5%. Further, the growth in assay [7] is 60.1%; in assay [8], 19.8%.
For the compound `COc1ccc(C2NC(=O)C(C#N)c3c2sc2c(F)cccc32)cc1` (centres undefined), the growth in assay [1] was 80.2%; in assay [2] it was 56.4%; in assay [3], -9.11% (active); in assay [4], 24.4%; in assay [5], 32.7%; in assay [6] it was 37.5%. The figures for the growth in assay [7] and in assay [8] were 91.5% and 41%, respectively.
For `CC1(C)C(=O)/C(=C\c2ccco2)C[C@]2(C)[C@H]3CC=C4[C@@H]5C[C@](C)(C(=O)O)CC[C@]5(C)CC[C@@]4(C)[C@]3(C)CC[C@@H]12`, the growth was -8.17% [100 µM] (active) in assay [1]; -62.6% [100 µM] (active) in assay [2]; -75.1% [100 µM] (active) in assay [3]; -63.6% [100 µM] (active) in assay [4]; -43.1% [100 µM] (active) in assay [5]; -67% [100 µM] (active) in assay [6]. The growth in assay [7] was -90.1% [100 µM] (active); in assay [8], -77.5% [100 µM] (active).
Take `CSc1cccc([N+](=O)[O-])c1`: the growth in assay [1] was 90.1%; in assay [2], 104%; in assay [3], 100%; in assay [4], 108%; in assay [5], 108%; in assay [6], 100%. Also, the results for the growth in assay [7] and in assay [8] were 108% and 113%, respectively.
Turning to `CCOC(=O)c1cc(C(=O)c2ccc(OC)c(OC)c2)n2ccc(-c3ccccn3)cc12`, the growth in assay [1] is 23.1%; in assay [2], 93.6%; in assay [3], 70.7%; in assay [4], 58.6%; in assay [5], 73.3%; in assay [6] it was 99.9%. Moreover, the growth is 90.5% in assay [7] and 77.4% in assay [8].
On to `C=C(CC(=O)OC)C(C)=O`, for which the growth in assay [1] was 108%; in assay [2] it was 127%; in assay [3] it was 116%; in assay [4] it was 102%; in assay [5], 111%; in assay [6], 116%. The values for the growth in assay [7] and in assay [8] were 112% and 102%, respectively.
Turning to `CC(C)(C)c1cc(C(=O)Nc2ccc(C(=O)NCCN)cc2)cc(C(C)(C)C)c1`, the growth in assay [1] was 27.3%; in assay [2], 87.6%; in assay [3] it was -49.5% (active); in assay [4], 1.34% (active); in assay [5] it was 3.31% (active); in assay [6], 12.8%. In addition, the growth in assay [7] was 1.78% (active); in assay [8], 12.9%.
With `O=C1CC(C(F)(F)F)Cc2nc3ccc(Br)cc3cc21` (centres undefined), the growth in assay [1] was 62.9%; in assay [2] it was 96.3%; in assay [3], 94.4%; in assay [4], 92.4%; in assay [5] it was 74.3%; in assay [6], 73.9%. In addition, the results for the growth in assay [7] and in assay [8] were 109% and 64.4%, respectively.
Consider `Cc1ccc(-c2cn(C/C=C3\C=CN(S(=O)(=O)c4ccccc4)CC3)nn2)cc1`, for which the growth was 78.3% in assay [1]; 96.1% in assay [2]; 101% in assay [3]; 102% in assay [4]; 90.3% in assay [5]; 98% in assay [6]. In addition, the growth was 109% in assay [7] and 101% in assay [8].
With `COc1cc(C(=O)/C=C/c2c(-c3ccc(F)cc3)nc3sccn23)cc(OC)c1OC`, the growth in assay [1] is 19.8%; in assay [2], 19.2%; in assay [3], -72.7% (active); in assay [4] it was 13.7%; in assay [5] it was -8.44% (active); in assay [6], 23.3%. The growth is 73.1% in assay [7] and -12.1% (active) in assay [8].
Turning to `CCN(CC)CCCNCc1cc(-c2ccccc2)nc2ccccc12`, the growth was 53.4% in assay [1]; 75.9% in assay [2]; 53.3% in assay [3]; 24.2% in assay [4]; 35.7% in assay [5]; 7.25% (active) in assay [6]. For the same compound, the growth in assay [7] was 101%; in assay [8], 82.6%.
In the case of `CC1=CCc2ccccc21`, the growth in assay [1] is 96.8%; in assay [2], 93.5%; in assay [3], 106%; in assay [4] it was 95.6%; in assay [5] it was 90.5%; in assay [6], 101%. Also, the growth is 108% in assay [7] and 103% in assay [8].
As for `COc1cc2c(cc1OCCCN1CCN(CCCOc3cc4c(cc3OC)C(=O)N3C[C@H](F)C[C@H]3C=N4)CC1)N=C[C@@H]1C[C@@H](F)CN1C2=O`, the growth in assay [1] is 13.4%; in assay [2] it was -68.5% (active); in assay [3] it was -24.9% (active); in assay [4] it was -19.1% (active); in assay [5], 6.75% (active); in assay [6], 8.44% (active). The values for the growth in assay [7] and in assay [8] were -13.1% (active) and -20% (active), respectively.
Regarding `CCOC(=O)c1sc2nc(-c3cc(OC)c(OC)c(OC)c3)nc(N3CCOCC3)c2c1C`, the growth in assay [1] is -6.97% (active); in assay [2], 41.2%; in assay [3], 35.7%; in assay [4], 36.4%; in assay [5] it was 27.1%; in assay [6] it was 25.6%. The growth in assay [7] is 51.5%; in assay [8], 31.4%.
With `CCN1CCN(CC(=O)Nc2nc3ccc(NCc4ccc(Cl)cc4)cc3s2)CC1`, the growth in assay [1] was 50.6%; in assay [2] it was 76.4%; in assay [3], -10.6% (active); in assay [4], 22%; in assay [5], 33.6%; in assay [6] it was 12.6%. Further, the growth in assay [7] was 82.1%; in assay [8], 59.9%.
For `N#Cc1c(Cl)nc(SCC2CO2)nc1-c1ccccc1` (centres undefined), the growth was 97.3% in assay [1]; 81.4% in assay [2]; 110% in assay [3]; 111% in assay [4]; 83.9% in assay [5]; 88.8% in assay [6]. Also, the growth is 111% in assay [7] and 110% in assay [8].
Consider `CCOC(=O)COc1ccc2c(c1)O/C(=C\c1ccc(O)cc1)C2=O`, for which the growth in assay [1] is 99.9%; in assay [2] it was 101%; in assay [3] it was 102%; in assay [4] it was 104%; in assay [5], 105%; in assay [6] it was 105%. The values for the growth in assay [7] and in assay [8] were 111% and 110%, respectively.
In the case of `O=C1CC(c2ccccc2)Cc2nc3ccc(Cl)cc3cc21` (centres undefined), the growth in assay [1] is 75.5%; in assay [2] it was 4.62% (active); in assay [3], -38.6% (active); in assay [4] it was 23%; in assay [5], 54%; in assay [6], 5.45% (active). The growth is 5.28% (active) in assay [7] and 1.73% (active) in assay [8].
On to `CCCCCCCCCCCCCCNC(=O)Nc1ccc(Cl)c(Cl)c1`, for which the growth in assay [1] is 33.9%; in assay [2], 24.7%; in assay [3] it was 18.3%; in assay [4], 32.9%; in assay [5], 30%; in assay [6], 23.6%. Besides, the figures for the growth in assay [7] and in assay [8] were 14.5% and 35.8%, respectively.
As for `CC1(C)C(=NO)C(C)(C)C1=NO`, the growth in assay [1] was 121%; in assay [2] it was 116%; in assay [3] it was 92.2%; in assay [4] it was 100%; in assay [5] it was 106%; in assay [6], 103%. Moreover, the values for the growth in assay [7] and in assay [8] were 98% and 118%, respectively.
`Cn1cc(-c2nnc(-c3cn(C)c4ncccc34)o2)c2ccccc21`: the growth in assay [1] was 12.2%; in assay [2], 42.4%; in assay [3], -32.8% (active); in assay [4], 26.7%; in assay [5], 20.2%; in assay [6], 23%. The growth in assay [7] was 65.7%; in assay [8], 22.1%.
Regarding `CCc1ccc(C2=C/C(=C/c3ccccc3)C(=O)N2CCc2ccc(S(N)(=O)=O)cc2)cc1`, the growth was 97.8% in assay [1]; 100% in assay [2]; 110% in assay [3]; 106% in assay [4]; 96.3% in assay [5]; 103% in assay [6]. Moreover, the growth was 109% in assay [7] and 104% in assay [8].
Consider `C=C(C)[C@@H]1CC[C@]2(COCCC#N)CC[C@]3(C)[C@H](CC[C@@H]4[C@@](C)(CCCNCCC#N)[C@H](C(=C)C)CC[C@]43C)[C@@H]12`, for which the growth is 23.4% [100 µM] in assay [1]; 41% [100 µM] in assay [2]; 1.59% [100 µM] (active) in assay [3]; -38.3% [100 µM] (active) in assay [4]; 9.79% [100 µM] (active) in assay [5]; -53.8% [100 µM] (active) in assay [6]. Further, the growth in assay [7] was 12.9% [100 µM]; in assay [8], 27.4% [100 µM].
For `COc1ccc(NC(=S)NNc2ccc(-c3ccc(OC)c(OC)c3)nn2)cc1`, the growth in assay [1] is 96.4%; in assay [2], 98.5%; in assay [3], 107%; in assay [4] it was 102%; in assay [5] it was 96.5%; in assay [6], 102%. The growth in assay [7] is 109%; in assay [8] it was 104%.
As to `C#C[C@]1(O)CC[C@H]2[C@@H]3CC=C4c5nc(Nc6ccc(OC)cc6OC)sc5CC[C@]4(C)[C@H]3CC[C@@]21C`, the growth in assay [1] was 22.3%; in assay [2], -16.7% (active); in assay [3] it was -4.22% (active); in assay [4], -12.8% (active); in assay [5], 4.51% (active); in assay [6], -21.1% (active). The growth in assay [7] was 29.8%; in assay [8] it was -50.4% (active).
